PubChem BioAssay (NCATS)
Where “and” joins values, the source holds several entries; their conditions need not be identical. Equal entries are not always repeated. Inconclusive results are not listed. Values without a mark were called inactive. Calls of active or inactive are those of the source. Calls come from the whole dose curve; as a rule, active = well fitted cell-killing curve with a large enough effect; inconclusive = small, poorly fitted or top-dose-only effect, or effect the other way; inactive = no such curve, though single readings can be large or run the other way.
Potency is the fitted concentration of half-maximal effect.

Assay: Viability qHTS for spleen associated tyrosine kinase inhibitor (SYKi) naive MV4-11 cells (AID 1963823); note: nearly all actives have a fitted effect of over 40% in size
Conditions: MV4-11 AML viability, CellTiter-Glo luminescence, 72 h; series mostly up to 45 µM; viability (% of control): at the top concentration
Text: Department of Medicine, Hematology/Oncology
University Hospital Frankfurt, Germany.
Trials have shown promising clinical activity of the selective SYK inhibitor entospletinib in patients with high expressing HOXA9/MEIS1 acute leukemias. As the development of resistance mechanisms is a common problem in the use of targeted drugs, we performed a chemical library screen to identify drug sensitivities in SYK inhibitor resistant AML cells. […] Glucocorticoids are potent immunosuppressants which work in part by inhibiting the transcription of cytokine genes.
Described herein is a viability screen to look for activity in the SYK inhibitor naive cell line against four NCATS compound libraries (MIPE 5.0, NPC, NPACT, and Kinase) totaling 11372 compounds. Active hits were reacquired for confirmation and further secondary assay testing.
SEQUENCE No. (e.g., 1, 2, 3, etc.); […] (e.g., Cells, Incubation, Reagent, etc.); VALUE; DESCRIPTION.
1; Media; 2uL; white, solid-bottom Corning assay plate.
2; Compounds; 23nL; Echo acoustic dispenser.
3; Cell; 5uL; 500 cells per well.
4: Incubation; 72hr; 37 C, 5% CO2, 95% humidity.
5; Reagent; 3uL; CellTiter-Glo reagent (Promega).
6; Incubation; 10min; room temperature.
7; Detection; Luminescence; ViewLux plate reader (PerkinElmer).
NOTES (numbers refer to Sequence numbers above
1. Quantitative high-throughput screening (qHTS) of small molecule compounds was conducted on naive SYKi MV4-11 cell line.
2. Twenty-three nanoliter of small molecule compounds were added to each assay plates using the Echo acoustic dispenser (Beckman Coulter).
3. Cells were seeded into the assay plates at a final density of 500 cells in 5uL of media per well using the Multi-drop Combi dispenser.
4. Plates were covered with stainless steel gasketed lids and incubated for 72 hours at standard cell culture conditions.
5. Viability was assessed by adding 3uL of CellTiter-Glo detection reagent (Promega).
6. Plates were covered with gasket lids and incubated for 10 minutes at room temperature.
7. Luminescence was measured on a ViewLux plate reader (PerkinElmer).
In the case of `COCCc1ccccn1`, the Potency is reported as 0.075 µM (active).
In the case of `CCOc1ccccc1OCC1CNCCO1` (stereo not given), the “viability (% of control)” value is reported as 70.2%.
For `Cc1noc(C)c1-c1cc(O)cc(C(O)c2ccccc2)c1` (stereo not given), the Potency was 1.46 µM (active).
For `CC(=O)C1(C)CCC2C3C=C(C)C4=CC(=O)CCC4(C)C3CCC21C` (stereo not given), the Potency was 5.8 µM (active).
In the case of `COc1ccc2[nH]c3c(c2c1)CCN[C@]31CS[C@@H]2c3c(OC(C)=O)c(C)c4c(c3[C@H](COC1=O)N1[C@@H]2[C@H]2c3c(cc(C)c(OC)c3O)C[C@@H]([C@@H]1O)N2C)OCO4`, the Potency is reported as 0.0015 µM (active).
In the case of `Cc1cc(N(C)C)ccc1-c1nc2ccc(-c3nc4ccc(N5CCN(C)CC5)cc4[nH]3)cc2[nH]1`, the Potency is reported as 0.411 µM (active).
In the case of `CCCn1c(=O)c2[nH]c(C34CC5CC3C[C@@H](C5)C4)nc2n(CCC)c1=O`, the Potency is reported as 18.6 µM (active).
With `COc1cccc(C(=O)N2CCN(C(=O)COc3cccc(C)c3)CC2)c1OC` the “viability (% of control)” value was 56%.
With `O=C1OC(OC(=O)c2cccnc2Nc2cccc(C(F)(F)F)c2)c2ccccc21` (stereo not given) the “viability (% of control)” value was 75.8%.
With `CC1=CC2/C=C(\C)CCC(O)C(=O)C(O)CC(=O)C23C(=O)NC(CC(C)C)C3C1C` (stereo not given) the Potency was 10 µM (active).
For `CC(=O)Nc1nc(C)c(-c2ccc(Cl)c(S(=O)(=O)NCCO)c2)s1`, the Potency was 0.82 µM (active).
With `c1ccc2sc(SN3CCOCC3)nc2c1` the “viability (% of control)” value was 64.9%.
For `N#CC[C@H](C1CCCC1)n1cc(-c2ncnc3[nH]ccc23)cn1`, the Potency was 8.2 µM (active).
With `CCN(CC)CC(=O)Nc1c(C)cccc1C(=O)OC` the “viability (% of control)” value was 75.4%.
With `COc1cc2nc(N3CCN(C(=O)COc4c(OC)cccc4C(C)C)CC3)nc(N)c2cc1OC` the Potency was 20.6 µM (active).
For `Cc1cccc(N(C)C(=S)Oc2ccc3c(c2)C2CCC3C2)c1` (stereo not given), the “viability (% of control)” value was 56.8%.
With `CS(=O)(=O)CCNCc1ccc(-c2ccc3ncnc(Nc4ccc(OCc5cccc(F)c5)c(Cl)c4)c3c2)o1` the Potency was 20.6 µM (active) and 14.8 µM (active).
For `Cc1nc2n(c(=O)c1CCN1CCC(c3noc4cc(F)ccc34)CC1)CCCC2`, the “viability (% of control)” value was 70.8%.
In the case of `C=C1C(=O)O[C@@H]2/C=C(\C)CC/C=C(\C(=O)O[C@@H]3O[C@H](CO)[C@@H](O)[C@H](O)[C@H]3O)CC[C@@H]12`, the “viability (% of control)” value is reported as 65.6% [at 17.3 µM].
For `CN1[C@@H]2CC[C@H]1CC(NC(=O)n1c(=O)[nH]c3ccccc31)C2` (stereo not given in full), the “viability (% of control)” value was 85.5%.
With `C1COC(NC(C2CC2)C2CC2)=N1` the Potency was “inactive”.
For `c1ccc(CNc2nc(NCc3ccccc3)c3ccccc3n2)cc1`, the Potency was 1.86 µM (active).
For `COc1cc(O)c2c(c1)C1=C[C@H](O)[C@@H](O)C[C@]1(C)OC2=O`, the “viability (% of control)” value was 78%.
For `COc1nccnc1NS(=O)(=O)c1ccc(N)cc1`, the “viability (% of control)” value was 85%.
With `CCOc1cc(C(=O)N2CCC(N3CCN(C)CC3)CC2)ccc1Nc1ncc2c(n1)N(C1CCCC1)c1ccccc1C(=O)N2C` the Potency was 651 nM (active) and 1.05 µM (active).
In the case of `C/C(=N\O)[C@@H](C)NCC(C)(C)CN[C@H](C)/C(C)=N/O`, the “viability (% of control)” value is reported as 82.6%.
With `CN(C)CCCN=c1c2ccccc2n(C)c2[nH]c(=O)n(C)c(=O)c12` the Potency was 5.9 µM (active).
With `CC1(C)CCCC2(C)C=C(C(=O)O)C(O)CC12` (stereo not given) the “viability (% of control)” value was 39.5%.
With `CN(C)CCN(Cc1ccsc1)c1ccccn1` the “viability (% of control)” value was 90.1%.
In the case of `CC1C(=O)OCC2=CC[N+]3([O-])CCC(OC(=O)C(C)(O)C1(C)O)C23` (stereo not given), the “viability (% of control)” value is reported as 83.7%.
In the case of `O=C(Nc1cccc(Nc2cc(Nc3cccc(C(F)(F)F)c3)ncn2)c1)C1CC1`, the Potency is reported as 0.164 µM (active).
In the case of `C=C1CC[C@H]2C(=C)CC[C@H]3C(=C)C(=O)O[C@@H]3[C@@H]12`, the Potency is reported as 4.11 µM (active).
For `COc1cc2nccc(Oc3ccc(NC(=O)Nc4cc(C)on4)c(Cl)c3)c2cc1OC`, the Potency was 0.372 µM (active).
In the case of `CN1CCCN(C(=O)c2cccc(-c3ccc(/C=C4\C(=O)Nc5ccc(Cl)cc54)o3)c2)CC1`, the Potency is reported as 0.184 µM (active).
For `Cn1c(=O)c2nc(/C=C/c3cccc(Cl)c3)n(C)c2n(C)c1=O`, the “viability (% of control)” value was 93% [at 91.9 µM].
In the case of `COC(O)(CC(C)C)C1Oc2cc(C)[nH]c(=O)c2O1` (stereo not given), the “viability (% of control)” value is reported as 70.1%.
With `C[N+](C)(C)CCCCCC[N+](C)(C)C` the “viability (% of control)” value was 90.8%.
With `Cc1cccc(C)c1NC(=O)c1ccc(N)cc1` the “viability (% of control)” value was 88.1%.
In the case of `Cc1cc(NC(=O)C2=C(O)c3ccccc3S(=O)(=O)N2C)no1`, the “viability (% of control)” value is reported as 77.6%.
For `COc1cc2c(cc1OC)-c1[nH]nc(Nc3cccc(F)c3)c1C2`, the Potency was 0.082 µM (active).
